Measurements reported in publication PMC5540273 (PLoS ONE, 2017).

Experiments:
Conditions in all cases: concentration: 1 μM, replicates: in singlicate; n = 1
MAP3K15 = tested on: MAP3K15
MAP3K1 = tested on: MAP3K1
MAP3K2 = tested on: MAP3K2
MAP3K3 = tested on: MAP3K3
MAP3K4 = tested on: MAP3K4
MAP4K2 = tested on: MAP4K2
MAP4K3 = tested on: MAP4K3
MAP4K4 = tested on: MAP4K4
MAP4K5 = tested on: MAP4K5
MAPKAPK2 = tested on: MAPKAPK2
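Also: KINOMEscan kinase panel screen.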

Which “%Inh” value (MAP3K15) does the source give for Cl.c1ccc(-c2ccc3c(Nc4ccc5[nH]ccc5c4)ccnc3c2)nc1 [GW440138] here?
Its value is 0%.

What about the “%Inh” value (MAP3K1) of the same molecule?
The value was 1%.

What about the “%Inh” value (MAP3K2) of the same molecule?
The value was 0%.

And the “%Inh” value (MAP3K3)?
Its value is 0%.

What about the “%Inh” value (MAP3K4) of the same molecule?
Its value is 9%.

And the “%Inh” value (MAP4K2)?
Its value is 46%.

What about the “%Inh” value (MAP4K3) of the same molecule?
Its value is 0%.

What about the “%Inh” value (MAP4K4) of the same molecule?
Its value is 12%.

And the “%Inh” value (MAP4K5)?
Its value is 0%.

What about the “%Inh” value (MAPKAPK2) of the same molecule?
The value was 9%.

What does the source list for Cn1cc(-c2ccc3c(c2)CCN3C(=O)Cc2cccc(F)c2)c2c(N)ncnc21 [GSK2603358]?
%Inh (MAP3K15): 0%; %Inh (MAP3K1): 15%; %Inh (MAP3K2): 84%; %Inh (MAP3K3): 50%; %Inh (MAP3K4): 66%; %Inh (MAP4K2): 18%; %Inh (MAP4K3): 64%; %Inh (MAP4K4): 0%; %Inh (MAP4K5): 57%; %Inh (MAPKAPK2): 31%

For O=c1[nH]cc(-c2ccc(N3CCOCC3)cc2)c2sc(-c3cn[nH]c3)cc12 [GSK2276055], which “%Inh” value (MAP3K15) is on record?
Its value is 0%.

And the “%Inh” value (MAP3K1)?
Its value is 16%.

What about the “%Inh” value (MAP3K2) of the same molecule?
Its value is 12%.

And the “%Inh” value (MAP3K3)?
The value was 0%.

What about the “%Inh” value (MAP3K4) of the same molecule?
Its value is 21%.

What about the “%Inh” value (MAP4K2) of the same molecule?
Its value is 27%.

And the “%Inh” value (MAP4K3)?
Its value is 0%.

What about the “%Inh” value (MAP4K4) of the same molecule?
The value was 1%.

And the “%Inh” value (MAP4K5)?
The value was 2%.

And the “%Inh” value (MAPKAPK2)?
The value was 0%.

COC(=O)Nc1nc2ccc(Oc3ccc(NC(=O)Nc4cc(C(F)(F)F)ccc4F)cc3)cc2n1C.Cl [GW692089] was tested. Which “%Inh” value (MAP3K15) did it give?
Its value is 0%.

What about the “%Inh” value (MAP3K1) of the same molecule?
The value was 2%.

What about the “%Inh” value (MAP3K2) of the same molecule?
The value was 0%.

What about the “%Inh” value (MAP3K3) of the same molecule?
The value was 0%.

And the “%Inh” value (MAP3K4)?
Its value is 0%.

And the “%Inh” value (MAP4K2)?
Its value is 0%.

What about the “%Inh” value (MAP4K3) of the same molecule?
Its value is 0%.

And the “%Inh” value (MAP4K4)?
Its value is 0%.

What about the “%Inh” value (MAP4K5) of the same molecule?
The value was 0%.

What about the “%Inh” value (MAPKAPK2) of the same molecule?
Its value is 6%.

With O=C(Nc1n[nH]c2nc(-c3ccc(O)cc3)ccc12)C1CC1 [SB-710363] as the molecule, how does the “%Inh” value (MAP3K15) read?
Its value is 32%.

What about the “%Inh” value (MAP3K1) of the same molecule?
The value was 10%.

And the “%Inh” value (MAP3K2)?
The value was 13%.

What about the “%Inh” value (MAP3K3) of the same molecule?
The value was 30%.

And the “%Inh” value (MAP3K4)?
Its value is 0%.

And the “%Inh” value (MAP4K2)?
Its value is 41%.

What about the “%Inh” value (MAP4K3) of the same molecule?
The value was 0%.

What about the “%Inh” value (MAP4K4) of the same molecule?
The value was 53%.

What about the “%Inh” value (MAP4K5) of the same molecule?
The value was 0%.

And the “%Inh” value (MAPKAPK2)?
Its value is 0%.

Which “%Inh” value (MAP3K15) does the source give for CNC(=O)c1ccccc1Nc1nc(Nc2ccc(N3CCOCC3)cc2)ncc1Cl.Cl [GSK1576028] here?
Its value is 36%.

What about the “%Inh” value (MAP3K1) of the same molecule?
The value was 22%.

What about the “%Inh” value (MAP3K2) of the same molecule?
Its value is 99.5%.

What about the “%Inh” value (MAP3K3) of the same molecule?
The value was 99.4%.

What about the “%Inh” value (MAP3K4) of the same molecule?
Its value is 90.1%.

What about the “%Inh” value (MAP4K2) of the same molecule?
The value was 93.5%.

What about the “%Inh” value (MAP4K3) of the same molecule?
Its value is 98.9%.

What about the “%Inh” value (MAP4K4) of the same molecule?
Its value is 28%.

What about the “%Inh” value (MAP4K5) of the same molecule?
Its value is 81%.

What about the “%Inh” value (MAPKAPK2) of the same molecule?
Its value is 0%.

With O=C(Nc1ccccc1F)NC1CCN(c2ccnc(Nc3ccc(F)cc3)n2)CC1 [GSK1379800] as the molecule, how does the “%Inh” value (MAP3K15) read?
The value was 0%.

And the “%Inh” value (MAP3K1)?
Its value is 13%.

What about the “%Inh” value (MAP3K2) of the same molecule?
The value was 0%.

What about the “%Inh” value (MAP3K3) of the same molecule?
The value was 0%.

And the “%Inh” value (MAP3K4)?
Its value is 0%.

What about the “%Inh” value (MAP4K2) of the same molecule?
The value was 0%.

What about the “%Inh” value (MAP4K3) of the same molecule?
The value was 0%.

What about the “%Inh” value (MAP4K4) of the same molecule?
Its value is 0%.

What about the “%Inh” value (MAP4K5) of the same molecule?
The value was 0%.

And the “%Inh” value (MAPKAPK2)?
The value was 6%.

Which “%Inh” value (MAP3K15) does the source give for Oc1cc(Nc2ccnc3cc(I)ccc23)ccc1F [GW552771] here?
The value was 11%.

What about the “%Inh” value (MAP3K1) of the same molecule?
Its value is 7%.

What about the “%Inh” value (MAP3K2) of the same molecule?
Its value is 9%.

And the “%Inh” value (MAP3K3)?
Its value is 0%.

What about the “%Inh” value (MAP3K4) of the same molecule?
The value was 0%.

And the “%Inh” value (MAP4K2)?
Its value is 0%.

And the “%Inh” value (MAP4K3)?
Its value is 0%.

What about the “%Inh” value (MAP4K4) of the same molecule?
The value was 67%.

What about the “%Inh” value (MAP4K5) of the same molecule?
Its value is 100%.

What about the “%Inh” value (MAPKAPK2) of the same molecule?
The value was 24%.

Which results are given for Cc1cccc(NC(=O)Nc2ccc(Oc3ncnc4ccn(C)c34)cc2)c1?
%Inh (MAP3K15): 0%; %Inh (MAP3K1): 0%; %Inh (MAP3K2): 0%; %Inh (MAP3K3): 0%; %Inh (MAP3K4): 0%; %Inh (MAP4K2): 0%; %Inh (MAP4K3): 0%; %Inh (MAP4K4): 0%; %Inh (MAP4K5): 0%; %Inh (MAPKAPK2): 0%

Which results are given for COc1cc(Nc2nccc(-c3c(-c4cccc(NC(=O)c5c(F)cccc5F)c4)nn4ccccc34)n2)cc(OC)c1OC [GSK323521]?
%Inh (MAP3K15): 0%; %Inh (MAP3K1): 27%; %Inh (MAP3K2): 56%; %Inh (MAP3K3): 20%; %Inh (MAP3K4): 65%; %Inh (MAP4K2): 37%; %Inh (MAP4K3): 71%; %Inh (MAP4K4): 0%; %Inh (MAP4K5): 70%; %Inh (MAPKAPK2): 24%

What does the source list for Nc1ncnc2c1nc(-c1ccccc1)n2-c1ccccc1 [SKF-97293]?
%Inh (MAP3K15): 22%; %Inh (MAP3K1): 34%; %Inh (MAP3K2): 28%; %Inh (MAP3K3): 14%; %Inh (MAP3K4): 35%; %Inh (MAP4K2): 18%; %Inh (MAP4K3): 3%; %Inh (MAP4K4): 0%; %Inh (MAP4K5): 2%; %Inh (MAPKAPK2): 0%

How did the “%Inh” value (MAP3K15) turn out when Nc1ncc(-c2cccnc2)c2scc(-c3ccc4c(c3)CCN4C(=O)Cc3ccccc3)c12 [GSK683281] was run?
Its value is 100%.

And the “%Inh” value (MAP3K1)?
The value was 41%.

And the “%Inh” value (MAP3K2)?
Its value is 56%.

And the “%Inh” value (MAP3K3)?
Its value is 18%.

What about the “%Inh” value (MAP3K4) of the same molecule?
The value was 69%.

What about the “%Inh” value (MAP4K2) of the same molecule?
Its value is 23%.

And the “%Inh” value (MAP4K3)?
The value was 95.2%.

And the “%Inh” value (MAP4K4)?
Its value is 8%.

What about the “%Inh” value (MAP4K5) of the same molecule?
The value was 98.8%.

What about the “%Inh” value (MAPKAPK2) of the same molecule?
Its value is 24%.

How did the “%Inh” value (MAP3K15) turn out when CN(C)Cc1ccc(-c2ccc3c(Nc4ccc(Oc5ccccn5)cc4)ccnc3c2)o1 [GW567148] was run?
Its value is 0%.

And the “%Inh” value (MAP3K1)?
The value was 14%.

And the “%Inh” value (MAP3K2)?
The value was 0%.

What about the “%Inh” value (MAP3K3) of the same molecule?
The value was 0%.

What about the “%Inh” value (MAP3K4) of the same molecule?
The value was 0%.

And the “%Inh” value (MAP4K2)?
Its value is 5%.

And the “%Inh” value (MAP4K3)?
The value was 0%.

What about the “%Inh” value (MAP4K4) of the same molecule?
The value was 6%.

And the “%Inh” value (MAP4K5)?
Its value is 61%.

And the “%Inh” value (MAPKAPK2)?
The value was 3%.

CN(c1ccc(NC(=O)Nc2cc(C(F)(F)F)ccc2F)cc1)c1ccnc(Nc2ccc(S(N)(=O)=O)cc2)n1 [GW809893] was tested. Which “%Inh” value (MAP3K15) did it give?
The value was 0%.

What about the “%Inh” value (MAP3K1) of the same molecule?
Its value is 33%.

What about the “%Inh” value (MAP3K2) of the same molecule?
Its value is 7%.

And the “%Inh” value (MAP3K3)?
Its value is 15%.

What about the “%Inh” value (MAP3K4) of the same molecule?
The value was 72%.

And the “%Inh” value (MAP4K2)?
Its value is 26%.

What about the “%Inh” value (MAP4K3) of the same molecule?
Its value is 96.8%.

What about the “%Inh” value (MAP4K4) of the same molecule?
The value was 97.7%.

What about the “%Inh” value (MAP4K5) of the same molecule?
Its value is 99.2%.

What about the “%Inh” value (MAPKAPK2) of the same molecule?
Its value is 0%.

Which “%Inh” value (MAP3K15) does the source give for O=C(Nc1cccc(-c2nn3ccccc3c2-c2ccnc(Nc3cccc(C(F)(F)F)c3)n2)c1)c1c(F)cccc1F [GSK292658] here?
The value was 26%.

And the “%Inh” value (MAP3K1)?
The value was 11%.

What about the “%Inh” value (MAP3K2) of the same molecule?
Its value is 0%.

What about the “%Inh” value (MAP3K3) of the same molecule?
The value was 2%.

What about the “%Inh” value (MAP3K4) of the same molecule?
The value was 6%.

What about the “%Inh” value (MAP4K2) of the same molecule?
Its value is 6%.

What about the “%Inh” value (MAP4K3) of the same molecule?
Its value is 0%.

And the “%Inh” value (MAP4K4)?
The value was 1%.

And the “%Inh” value (MAP4K5)?
The value was 15%.

What about the “%Inh” value (MAPKAPK2) of the same molecule?
Its value is 21%.

Which “%Inh” value (MAP3K15) does the source give for CC(=O)Nc1nc2cnc(Nc3cc(NC(=O)c4cccc(C5(C#N)CC5)c4Cl)ccc3C)nc2s1 here?
The value was 0%.

And the “%Inh” value (MAP3K1)?
Its value is 0%.

And the “%Inh” value (MAP3K2)?
The value was 0%.

And the “%Inh” value (MAP3K3)?
The value was 0%.

What about the “%Inh” value (MAP3K4) of the same molecule?
The value was 10%.

And the “%Inh” value (MAP4K2)?
The value was 16%.

And the “%Inh” value (MAP4K3)?
Its value is 0%.

What about the “%Inh” value (MAP4K4) of the same molecule?
Its value is 17%.

And the “%Inh” value (MAP4K5)?
The value was 0%.

What about the “%Inh” value (MAPKAPK2) of the same molecule?
Its value is 0%.
